Structures are written as SMILES. Screen size: about 310,000 compounds; about 14,000 (4.5%) showed an effect of 50% or more. The effect is printed as a negative number. Only a selection was taken, and strong results are over-represented in it overall.

These results are taken from PMC4336329 (PLoS ONE, 2015).
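Also: peak tail current of the secondary pulse compared with the same well before compound.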

human ether-à-go-go-related gene (hERG) potassium channel, sequence (Q12809 whole entry, looked up): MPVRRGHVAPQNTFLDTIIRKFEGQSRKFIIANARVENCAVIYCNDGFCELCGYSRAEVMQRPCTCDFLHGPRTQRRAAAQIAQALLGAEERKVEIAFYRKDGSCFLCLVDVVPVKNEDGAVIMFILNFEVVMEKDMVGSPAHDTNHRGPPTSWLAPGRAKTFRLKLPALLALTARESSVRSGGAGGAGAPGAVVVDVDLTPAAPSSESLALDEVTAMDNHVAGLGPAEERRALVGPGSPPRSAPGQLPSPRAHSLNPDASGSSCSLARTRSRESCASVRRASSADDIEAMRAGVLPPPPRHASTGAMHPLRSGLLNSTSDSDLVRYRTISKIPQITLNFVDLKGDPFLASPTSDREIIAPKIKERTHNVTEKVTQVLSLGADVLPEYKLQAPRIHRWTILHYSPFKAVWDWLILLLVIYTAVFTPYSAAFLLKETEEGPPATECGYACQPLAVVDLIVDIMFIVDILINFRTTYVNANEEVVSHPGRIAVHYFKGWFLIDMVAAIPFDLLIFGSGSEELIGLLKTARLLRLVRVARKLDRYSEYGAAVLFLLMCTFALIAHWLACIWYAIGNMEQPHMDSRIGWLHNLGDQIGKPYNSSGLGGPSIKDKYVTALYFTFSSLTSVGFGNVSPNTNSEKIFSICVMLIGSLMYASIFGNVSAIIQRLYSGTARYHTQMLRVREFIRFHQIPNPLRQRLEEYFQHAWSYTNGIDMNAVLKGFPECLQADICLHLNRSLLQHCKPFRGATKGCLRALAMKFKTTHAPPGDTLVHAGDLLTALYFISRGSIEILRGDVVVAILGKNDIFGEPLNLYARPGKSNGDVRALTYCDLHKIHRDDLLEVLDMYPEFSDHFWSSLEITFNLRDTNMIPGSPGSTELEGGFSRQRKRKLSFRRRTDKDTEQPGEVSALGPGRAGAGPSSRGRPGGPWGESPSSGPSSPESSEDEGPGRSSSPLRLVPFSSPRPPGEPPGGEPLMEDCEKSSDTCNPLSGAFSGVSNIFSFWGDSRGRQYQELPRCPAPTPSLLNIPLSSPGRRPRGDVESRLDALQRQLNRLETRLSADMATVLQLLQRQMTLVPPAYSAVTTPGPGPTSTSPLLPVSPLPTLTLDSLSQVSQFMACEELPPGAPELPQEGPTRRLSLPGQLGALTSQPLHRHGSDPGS

The test addresses human ether-à-go-go-related gene (hERG) potassium channel (human, UniProt Q12809). Kind of test: primary screen, population patch clamp on CHO cells stably expressing hERG; higher = less effect of the substance.
In the case of `Clc1ccc(N2CCN(Cc3ccc(Br)o3)CC2)cc1`, the “hERG current change (%, negative = inhibition) at 10uM” value is reported as 7.93%. `O=C(Nc1ccncc1)c1ccc([N+](=O)[O-])cc1Cl`: the “hERG current change (%, negative = inhibition) at 10uM” value is -3.15%. On to `COc1ccc(N(CC(=O)Nc2cc(Cl)ccc2OC)C2=NC3CS(=O)(=O)CC3S2)cc1` (stereo not shown), for which the “hERG current change (%, negative = inhibition) at 10uM” value is reported as -7.35%. Take `O=C(N/N=C/c1cccnc1)c1ccc(Cn2cc([N+](=O)[O-])cn2)o1`: the “hERG current change (%, negative = inhibition) at 10uM” value was -8.7%. Turning to `CCn1c(SCC(=O)Nc2ccc3c(c2)OCCO3)nnc1-c1ccncc1`, the “hERG current change (%, negative = inhibition) at 10uM” value turned out to be 0.979%.

Turning to `CN(C(=O)CN1C(=O)C2C3CC(C(Br)C3Br)C2C1=O)C1CCCCC1` (stereo not shown), the “hERG current change (%, negative = inhibition) at 10uM” value was -8.93%. Regarding `COc1cc(OC)c(N2CC34C=CC(O3)C(C(=O)O)C4C2=O)cc1Cl` (stereo not shown), the “hERG current change (%, negative = inhibition) at 10uM” value is given as 4.99%.

For `O=C(Nc1c2c(nn1-c1ccc([N+](=O)[O-])cc1)CS(=O)(=O)C2)c1ccco1`, the “hERG current change (%, negative = inhibition) at 10uM” value is -64.7%.

`CN1CCN(CCNC(=O)Nc2ccc(Cl)cc2)CC1`: the “hERG current change (%, negative = inhibition) at 10uM” value is -0.17%.

For `O=C(/C=C/c1cccc([N+](=O)[O-])c1)N1CCOCC1`, the “hERG current change (%, negative = inhibition) at 10uM” value is recorded as -3.86%. As to `Cc1ccc(CNC(=O)c2cc3c(s2)CN(Cc2ccccc2)C3)cc1.Cl`, the “hERG current change (%, negative = inhibition) at 10uM” value is reported as 3.85%. On to `CCOc1ccc(NC(=O)C2CCCN2S(=O)(=O)c2ccc3c(c2)C(C)(C)C(=O)N3C)cc1` (stereo not shown), for which the “hERG current change (%, negative = inhibition) at 10uM” value was -6.75%. In the case of `CCCc1cc(=O)oc2c3c(cc(OCC(=O)NCc4ccncc4)c12)OC(C)(C)CC3` it was -65%.

In the case of `CCCCN(CC)CCCNC(=O)c1cn(-c2ccc(OC)cc2)c(=O)c2ccccc12`, the “hERG current change (%, negative = inhibition) at 10uM” value is listed as -56.5%. `O=C(NCCCN1CCN(Cc2ccccc2)CC1)C1CCN(c2nnc(-n3cccc3)s2)CC1`: the “hERG current change (%, negative = inhibition) at 10uM” value stood at -48.5%. In the case of `CC12CN(C(=S)Nc3ccccc3)CC(C)(CN(C(=S)Nc3ccccc3)C1)C2=O` it was 10.3%. As for `COC(=O)c1[nH]c2ccc(C)cc2c1NC(=O)CN1CCN(c2ccccc2)CC1`, the “hERG current change (%, negative = inhibition) at 10uM” value came to -13.7%.

Turning to `O=C(CN1CCN(c2ccccn2)CC1)Nc1ccccc1`, the “hERG current change (%, negative = inhibition) at 10uM” value is -9.4%.

As for `Nn1c(SC/C=C/c2ccccc2)nnc1-c1ccncc1`, the “hERG current change (%, negative = inhibition) at 10uM” value is -8.06%. Consider `CC(=O)Nc1ccc(OCCC[n+]2cccc(C(=O)[O-])c2)cc1`, for which the “hERG current change (%, negative = inhibition) at 10uM” value turned out to be 12.5%. With `COc1ccccc1/C=C/C=N/NC(=O)c1cnccn1`, the “hERG current change (%, negative = inhibition) at 10uM” value is 13.5%.

Take `O=C(c1n[nH]c(=O)c2ccccc12)N1CCN(Cc2ccc3c(c2)OCO3)CC1`: the “hERG current change (%, negative = inhibition) at 10uM” value came out at 2.15%. In the case of `Cn1c(SC2CCCCC2=O)nnc1-c1ccccc1F` (stereo not shown) it was 9.45%. For the compound `COc1cc(Cl)ccc1OCc1cc(C(=O)NC(C)Cc2cnccn2)no1` (stereo not shown), the “hERG current change (%, negative = inhibition) at 10uM” value is given as -53.8%. In the case of `CCC(NC(=O)c1ccccc1NC(=O)c1ccco1)C(=O)NC1CCCCC1` (stereo not shown) it was -22.5%; in that of `O=C(COC(=O)c1ccc2ncsc2c1)NCc1cccc(Cl)c1`, -11.2%; in that of `Cc1cc(Nc2ccc(O)cc2)ccc1N`, 14.1%. In the case of `N#CCCN(C(=O)Nc1ccc(Cl)c(Cl)c1)c1ccccc1` it was -0.506%; in that of `O=C(NNC(=O)C12CC3CC(CC(Cl)(C3)C1)C2)c1csc(N2CCOCC2)n1`, -1.63%. Consider `Cc1cccc2cc3c(N)c(C#N)sc3nc12`, for which the “hERG current change (%, negative = inhibition) at 10uM” value was 21.5%. With `CN1CCN(c2nc(-c3ccc(C(C)(C)C)cc3)nc3ccccc23)CC1.Cl`, the “hERG current change (%, negative = inhibition) at 10uM” value is given as -2.05%. For the compound `CN(C1=NS(=O)(=O)c2ccccc21)c1ccc(OC(=O)c2ccncc2)cc1`, the “hERG current change (%, negative = inhibition) at 10uM” value is reported as -9.07%. With `CCN1CCN(Cc2cc(=O)oc3ccc(C)cc23)CC1`, the “hERG current change (%, negative = inhibition) at 10uM” value is -3.04%.

Turning to `O=C1NC(=O)N(c2ccc(Cl)cc2)C(=O)/C1=C\c1ccc(Sc2nc3ccccc3[nH]2)o1`, the “hERG current change (%, negative = inhibition) at 10uM” value is reported as -65.6%.

Turning to `CC(=O)Nc1ccc(S(=O)(=O)NC2(C(F)(F)F)NC(=O)N(C3CCCCC3)C2=O)cc1` (stereo not shown), the “hERG current change (%, negative = inhibition) at 10uM” value is 2.87%. In the case of `Cc1cccn2c(=O)c3cc(C(=O)NCc4ccco4)c(=N)n(CCOCCO)c3nc12` it was -74.9%; in that of `COc1ccccc1N1CCN(CC(O)COc2ccc(C)cc2C)CC1.Cl` (stereo not shown), -73.1%.

In the case of `O=C(CCNS(=O)(=O)c1ccc(Br)cc1)NC1CCN(Cc2ccccc2)CC1`, the “hERG current change (%, negative = inhibition) at 10uM” value is -61.9%. In the case of `N/C(Cc1ccc([N+](=O)[O-])cc1)=N\OC(=O)C(c1ccccc1)c1ccccc1` it was -66.9%; in that of `Cc1ccc2nc(N(CCCN(C)C)C(=O)c3ccc(S(=O)(=O)N4CCOCC4)cc3)sc2c1.Cl`, -33.9%; in that of `O=C(CCC(=O)N1CCN(S(=O)(=O)c2ccc(Cl)cc2)CC1)NCc1ccccc1`, -14.8%. In the case of `O=C(CCN1CCN(C/C=C/c2ccccc2)CC1)Nc1ccccc1`, the “hERG current change (%, negative = inhibition) at 10uM” value is given as -74.9%.

With `CC(=O)Nc1cccc(C(=O)NCC2(N3CCCCC3)CCCCC2)c1`, the “hERG current change (%, negative = inhibition) at 10uM” value turned out to be 19.4%.

In the case of `CC(CNC(=O)c1ccc(N)cc1)NC(=O)c1ccc(N)cc1` (stereo not shown), the “hERG current change (%, negative = inhibition) at 10uM” value is 9.03%.

On to `COc1ccc(CCN2CC(C(=O)NCc3ccc(F)cc3)CC2=O)cc1OC` (stereo not shown), for which the “hERG current change (%, negative = inhibition) at 10uM” value is 2.45%.

Take `COc1ccc(NC(=O)Nc2cccc(Cl)c2Cl)c(OC)n1`: the “hERG current change (%, negative = inhibition) at 10uM” value came out at 3.16%.
